Measured values from PubChem BioAssay AID1159580 (chemical genetic matrix, 2015).
Several values for one entry are separate records, joined by “and”; a condition that tells them apart may be missing. Identical values can stand only once. The campaign covered roughly 5,500 compounds. About 2,000 (36%) were called active. Another 18% or so got no clear call; they are omitted. Cut-off read from the data, not from the text of the source: active = normalized growth mostly below about 0.91 (no sharp cut-off); inconclusive = no clear call, values can overlap the other calls; inactive = mostly above about 0.92. This is one part of the list.

Assay: chemical genetic growth profiling, strain panel (AID 1159580);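 note: tested at 20 µM; growth read once vehicle control cultures reached saturation at 30 °C; 1 = growth at the plate median or of vehicle wells; lower values mean less growth of the strain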
Settings: S. cerevisiae deletion strains, growth OD

Measured: normalized growth

C[N+]1(CCCCC[N+]2(C)CCCC2)CCCC1
inactive: locus YAL013W, strain DEP1, hits give low values 1 and 0.986 | locus YAL021C, strain ccr4, hits give low values 0.99 | locus YAL026C, strain drs2, hits give low values 0.995 | locus YAL030W, strain snc1, hits give low values 1 | locus YAL040C, strain CLN3, hits give low values 0.976 | locus YBL061C, strain skt5, hits give low values 0.998 | locus YBR009C, strain hhf1, hits give low values 1 | locus YBR021W, strain FUR4, hits give low values 1.01 | locus YBR023C, strain chs3, hits give low values 0.989 | locus YBR171W, strain sec66, hits give low values 1 | locus YBR229C, strain ROT2, hits give low values 1.01 | locus YBR231C, strain swc5, hits give low values 0.986 | locus YBR279W, strain paf1, hits give low values 0.993 | locus YCL011C, strain gbp2, hits give low values 0.993 | locus YCL016C, strain dcc1, hits give low values 0.993 | locus YCL029C, strain bik1, hits give low values 1.04 | locus YCL061C, strain MRC1 (second series), hits give low values 0.994 | locus YCL061C, strain MRC1, hits give low values 0.995 | locus YCL069W, strain vba3, hits give low values 1 | locus YCR088W, strain abp1, hits give low values 0.999 | locus YDL005C, strain med2, hits give low values 0.983 | locus YDL035C, strain GPR1, hits give low values 1.01 | locus YDL040C, strain nat1, hits give low values 0.989 | locus YDL074C, strain BRE1, hits give low values 1.02 | locus YDL101C, strain DUN1, hits give low values 1.01 | locus YDL134C, strain PPH21, hits give low values 1.01 | locus YDL185W, strain tfp1, hits give low values 1.01 | locus YDL192W, strain arf1, hits give low values 1.02 | locus YDR001C, strain nth1, hits give low values 1 | locus YDR069C, strain doa4, hits give low values 0.995 | locus YDR101C, strain arx1, hits give low values 1.01 | locus YDR137W, strain rgp1, hits give low values 1.04 | locus YDR150W, strain NUM1, hits give low values 1 | locus YDR159W, strain sac3, hits give low values 0.991 | locus YDR162C, strain NBP2, hits give low values 1.01 | locus YDR195W, strain ref2 0.922 | locus YDR297W, strain sur2, hits give low values 1.01 | locus YDR318W, strain mcm21, hits give low values 1.02 | locus YDR334W, strain swr1, hits give low values 0.991 | locus YDR335W, strain msn5, hits give low values 0.991 | locus YDR363W, strain ESC2, hits give low values 0.985 | locus YDR388W, hits give low values 1.01 | locus YDR392W, strain spt3, hits give low values 1.01 | locus YDR502C, strain sam2, hits give low values 1.01 | locus YEL003W, strain gim4, hits give low values 0.997 | locus YEL037C, strain rad23, hits give low values 0.994 | locus YEL061C, strain CIN8 (second series), hits give low values 0.991 | locus YEL061C, strain CIN8, hits give low values 1 | locus YER002W, strain NOP16, hits give low values 1.01 | locus YER015W, strain faa2, hits give low values 0.993 | locus YER016W, strain bim1, hits give low values 0.995 | locus YER110C, hits give low values 1.02 | locus YER111C, strain swi4, hits give low values 0.983 | locus YER155C, strain BEM2 (second series), hits give low values 0.996 | locus YER155C, strain BEM2, hits give low values 0.997 | locus YER167W, strain BCK2, hits give low values 1 | locus YFR010W, strain ubp6, hits give low values 0.998 | locus YGL078C, strain dbp3, hits give low values 1.01 | locus YGL086W, strain mad1, hits give low values 0.996 | locus YGL167C, strain pmr1, hits give low values 1 | locus YGL173C, strain kem1, hits give low values 1 | locus YGL227W, strain vid30, hits give low values 0.984 | locus YGL240W, strain doc1, hits give low values 0.988 | locus YGL248W, strain PDE1, hits give low values 1.02 | locus YGL253W, strain hxk2, hits give low values 0.987 | locus YGR078C, strain PAC10, hits give low values 1.02 | locus YGR135W, strain pre9, hits give low values 1.01 | locus YGR229C, strain SMI1, hits give low values 1.01 | locus YGR252W, strain gcn5, hits give low values 1 | locus YHR013C, strain ard1, hits give low values 0.962 | locus YHR027C, strain rpn1, hits give low values 0.998 | locus YHR030C, strain SLT2, hits give low values 1.01 | locus YHR079C, strain IRE1 (second series), hits give low values 1.02 | locus YHR094C, strain hxt1, hits give low values 1.01 | locus YHR129C, strain ARP1, hits give low values 1.01 | locus YHR142W, strain chs7, hits give low values 0.997 | locus YHR200W, strain rpn10, hits give low values 1 | locus YIL066C, strain RNR3, hits give low values 1.01 | locus YIL073C, strain SPO22, hits give low values 1.05 | locus YIL125W, strain kgd1, hits give low values 1.02 | locus YIR030C, strain dcg1, hits give low values 1.01 | locus YJL092W, strain hpr5, hits give low values 0.997 | locus YJL095W, strain BCK1 (second series), hits give low values 0.993 | locus YJL095W, strain BCK1, hits give low values 1.03 | locus YJL115W, strain asf1, hits give low values 0.988 | locus YJL129C, strain trk1, hits give low values 0.992 | locus YJL134W, strain LCB3, hits give low values 1 | locus YJL154C, strain vps35, hits give low values 0.995 | locus YJL164C, strain tpk1, hits give low values 0.995 | locus YJL166W, strain qcr8, hits give low values 0.999 | locus YJL168C, strain set2, hits give low values 1.01 | locus YJL187C, strain SWE1 (second series), hits give low values 1.02 | locus YJL187C, strain SWE1, hits give low values 1
